Common to all, as to test: DAPPL (digital affinity profiling via proximity ligation, sequencing); 10 mM Tris-HCl pH 7.5, 50 mM NaCl, 1 mM DTT, 4% glycerol, room temperature, 30 min; GST-TFs on glutathione beads, 16-mer random dsDNA library, 0.1% formaldehyde crosslink after washing; high values mean tight binding
Assay [1] deals with T1, FEV (Homo sapiens, UniProt Q99581 1-238).
T1 sequence: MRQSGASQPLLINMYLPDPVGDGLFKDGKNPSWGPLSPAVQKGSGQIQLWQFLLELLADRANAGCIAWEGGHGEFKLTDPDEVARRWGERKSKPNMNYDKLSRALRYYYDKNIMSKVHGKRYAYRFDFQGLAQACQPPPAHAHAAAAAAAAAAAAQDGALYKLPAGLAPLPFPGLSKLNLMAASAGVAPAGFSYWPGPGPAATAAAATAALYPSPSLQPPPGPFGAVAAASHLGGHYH
Particulars: protein: recombinant; tags: N-terminal GST; dsDNA, one strand shown. The procedure, abridged: (§1)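 Each value of binding signal is a hexamer's read frequency for a factor divided by the same hexamer's frequency in the tag-only sample. Barcoded, bead-captured GST fusions of human transcription factors made in yeast were pooled with that sample and incubated with 200 nmole of a random double-stranded 16-mer DNA library in Tris/NaCl/DTT/glycerol buffer at room temperature for 30 min. Washing, 0.1% formaldehyde crosslinking, proximity ligation, PCR and Illumina NextSeq500 sequencing followed.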

For assay [2], the target named is ETV5 (Homo sapiens, UniProt P41161 1-510). Particulars: protein: recombinant; tags: N-terminal GST; dsDNA, one strand shown. The procedure, abridged:
as §1

The target of assay [3] is HSF1 (Homo sapiens, UniProt Q00613 1-529). Particulars: protein: recombinant; tags: N-terminal GST; chain copies: 3; dsDNA, one strand shown. The procedure, abridged:
as §1

Assay [4] deals with T2, SPIC (Homo sapiens, UniProt Q8N5J4 1-248).
T2 sequence: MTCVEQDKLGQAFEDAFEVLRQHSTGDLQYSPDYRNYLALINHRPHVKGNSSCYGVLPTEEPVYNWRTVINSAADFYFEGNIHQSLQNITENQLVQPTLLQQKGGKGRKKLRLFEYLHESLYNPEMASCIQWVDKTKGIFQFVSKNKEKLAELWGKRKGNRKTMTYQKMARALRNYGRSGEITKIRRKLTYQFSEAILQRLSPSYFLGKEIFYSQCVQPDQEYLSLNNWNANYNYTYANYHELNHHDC
The conditions noted are these: protein: recombinant; tags: N-terminal GST; dsDNA, one strand shown. The procedure, abridged:
as §1

Assay [5] has as its target ELF4 (Homo sapiens, UniProt Q99607 1-663). Particulars: protein: recombinant; tags: N-terminal GST; dsDNA, one strand shown. The procedure, abridged: as §1
Assay [6] concerns the target T3, ELK4 (Homo sapiens, UniProt P28324-2 1-405).
T3 sequence: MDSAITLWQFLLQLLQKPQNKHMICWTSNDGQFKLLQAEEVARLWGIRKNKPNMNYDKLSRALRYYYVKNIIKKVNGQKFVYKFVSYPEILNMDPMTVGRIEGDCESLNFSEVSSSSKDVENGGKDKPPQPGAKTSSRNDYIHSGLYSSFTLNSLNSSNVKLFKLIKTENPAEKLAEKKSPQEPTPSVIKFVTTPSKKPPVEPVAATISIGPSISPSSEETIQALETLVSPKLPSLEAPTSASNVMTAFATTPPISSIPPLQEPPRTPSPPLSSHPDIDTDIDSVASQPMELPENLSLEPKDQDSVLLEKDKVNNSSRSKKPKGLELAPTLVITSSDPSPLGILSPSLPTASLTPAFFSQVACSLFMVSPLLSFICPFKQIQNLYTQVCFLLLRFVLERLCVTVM
The conditions noted are these: protein: recombinant; tags: N-terminal GST; dsDNA, one strand shown. The procedure, abridged: as §1

Assay [7] concerns the target T4, ETV2 (Homo sapiens, UniProt O00321 1-342).
T4 sequence: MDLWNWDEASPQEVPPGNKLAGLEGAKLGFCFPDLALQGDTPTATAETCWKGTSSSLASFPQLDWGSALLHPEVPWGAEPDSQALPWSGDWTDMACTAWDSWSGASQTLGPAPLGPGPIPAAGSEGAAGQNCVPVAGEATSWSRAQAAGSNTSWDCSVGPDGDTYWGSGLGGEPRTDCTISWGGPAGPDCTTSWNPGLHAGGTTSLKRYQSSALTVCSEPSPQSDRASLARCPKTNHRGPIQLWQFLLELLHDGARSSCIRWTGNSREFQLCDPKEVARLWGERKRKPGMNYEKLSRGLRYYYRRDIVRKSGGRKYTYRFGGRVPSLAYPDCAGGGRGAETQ
The conditions noted are these: protein: recombinant; tags: N-terminal GST; dsDNA, one strand shown. The method in brief:
as §1

For assay [8], the target named is T5, ELF3 (Homo sapiens, UniProt P78545 1-371).
T5 sequence: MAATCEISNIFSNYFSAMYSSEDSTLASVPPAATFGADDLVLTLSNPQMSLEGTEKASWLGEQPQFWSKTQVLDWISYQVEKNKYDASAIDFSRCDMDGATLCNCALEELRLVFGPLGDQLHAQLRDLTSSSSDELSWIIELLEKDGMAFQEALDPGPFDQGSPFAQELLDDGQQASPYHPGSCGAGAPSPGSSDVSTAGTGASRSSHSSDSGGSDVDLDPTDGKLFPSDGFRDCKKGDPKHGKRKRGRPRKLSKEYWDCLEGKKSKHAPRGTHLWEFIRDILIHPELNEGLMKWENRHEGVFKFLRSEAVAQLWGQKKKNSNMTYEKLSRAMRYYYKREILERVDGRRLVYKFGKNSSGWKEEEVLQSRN
Particulars: protein: recombinant; tags: N-terminal GST; dsDNA, one strand shown. The procedure, abridged:
as §1

Assay [9] has as its target CRX (Homo sapiens, UniProt O43186 1-299). The conditions noted are these: protein: recombinant; tags: N-terminal GST; dsDNA, one strand shown. The procedure, abridged:
as §1

Assay [10] addresses ETV1 (Homo sapiens, UniProt P50549 1-477). Particulars: protein: recombinant; tags: N-terminal GST; dsDNA, one strand shown. The procedure, abridged: as §1
Assay [11] deals with T6, ERF (Homo sapiens, UniProt P50548 1-548).
T6 sequence: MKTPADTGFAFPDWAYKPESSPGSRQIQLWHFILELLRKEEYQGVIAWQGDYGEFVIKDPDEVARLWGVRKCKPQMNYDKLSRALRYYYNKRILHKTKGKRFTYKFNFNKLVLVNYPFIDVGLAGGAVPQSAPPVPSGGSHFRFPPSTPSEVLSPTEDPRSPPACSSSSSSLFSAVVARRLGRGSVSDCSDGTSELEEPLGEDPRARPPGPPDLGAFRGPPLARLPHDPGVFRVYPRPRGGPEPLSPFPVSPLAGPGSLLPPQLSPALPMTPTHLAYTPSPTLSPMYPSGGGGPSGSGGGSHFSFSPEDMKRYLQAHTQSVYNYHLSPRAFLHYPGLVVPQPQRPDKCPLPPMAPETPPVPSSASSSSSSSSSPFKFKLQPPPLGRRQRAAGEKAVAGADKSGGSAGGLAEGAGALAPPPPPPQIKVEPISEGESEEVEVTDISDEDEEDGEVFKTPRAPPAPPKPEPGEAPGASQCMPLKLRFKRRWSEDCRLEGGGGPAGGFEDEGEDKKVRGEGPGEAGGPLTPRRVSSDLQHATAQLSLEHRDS
Particulars: protein: recombinant; tags: N-terminal GST; dsDNA, one strand shown. The procedure, abridged: as §1

The target in assay [12] is T7, ETV3L (Homo sapiens, UniProt Q6ZN32 1-361).
T7 sequence: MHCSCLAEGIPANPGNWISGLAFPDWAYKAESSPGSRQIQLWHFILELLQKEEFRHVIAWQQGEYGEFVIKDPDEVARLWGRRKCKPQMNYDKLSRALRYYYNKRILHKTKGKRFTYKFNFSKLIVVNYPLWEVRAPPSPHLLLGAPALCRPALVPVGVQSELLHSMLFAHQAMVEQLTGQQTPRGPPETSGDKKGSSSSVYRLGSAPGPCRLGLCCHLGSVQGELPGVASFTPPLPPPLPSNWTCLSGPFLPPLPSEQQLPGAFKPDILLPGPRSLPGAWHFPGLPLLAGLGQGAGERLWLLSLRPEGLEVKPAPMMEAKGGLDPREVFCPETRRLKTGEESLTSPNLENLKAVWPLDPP
The conditions noted are these: protein: recombinant; tags: N-terminal GST; dsDNA, one strand shown. The method in brief: as §1

Assay [13] deals with T8, ETS2 (Homo sapiens, UniProt P15036 1-469).
T8 sequence: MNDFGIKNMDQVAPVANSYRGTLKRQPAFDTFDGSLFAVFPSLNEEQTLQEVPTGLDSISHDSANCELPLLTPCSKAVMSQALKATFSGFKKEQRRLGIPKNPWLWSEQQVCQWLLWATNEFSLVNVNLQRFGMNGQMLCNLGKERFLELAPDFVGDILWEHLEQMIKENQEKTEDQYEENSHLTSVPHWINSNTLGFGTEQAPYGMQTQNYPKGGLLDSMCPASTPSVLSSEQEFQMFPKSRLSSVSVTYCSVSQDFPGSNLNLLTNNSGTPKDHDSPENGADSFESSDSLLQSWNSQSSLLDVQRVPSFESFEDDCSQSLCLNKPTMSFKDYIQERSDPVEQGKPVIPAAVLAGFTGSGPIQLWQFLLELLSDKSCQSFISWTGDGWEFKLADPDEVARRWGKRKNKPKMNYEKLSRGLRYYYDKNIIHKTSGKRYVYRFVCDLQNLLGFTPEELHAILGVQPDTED
Particulars: protein: recombinant; tags: N-terminal GST; dsDNA, one strand shown. The procedure, abridged: as §1

Assay [14] concerns the target T9, SPDEF (Homo sapiens, UniProt O95238 1-335).
T9 sequence: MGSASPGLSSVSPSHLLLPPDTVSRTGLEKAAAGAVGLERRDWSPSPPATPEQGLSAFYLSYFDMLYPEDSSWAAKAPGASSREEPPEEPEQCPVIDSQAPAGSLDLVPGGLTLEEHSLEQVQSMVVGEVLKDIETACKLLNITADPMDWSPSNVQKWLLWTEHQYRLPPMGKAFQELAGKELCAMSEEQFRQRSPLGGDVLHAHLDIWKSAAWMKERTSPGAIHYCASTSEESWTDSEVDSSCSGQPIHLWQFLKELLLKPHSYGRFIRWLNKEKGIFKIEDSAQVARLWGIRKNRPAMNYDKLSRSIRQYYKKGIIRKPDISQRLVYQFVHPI
Particulars: protein: recombinant; tags: N-terminal GST; dsDNA, one strand shown. The method in brief: as §1

The target in assay [15] is T10, ETV7 (Homo sapiens, UniProt Q9Y603 1-341).
T10 sequence: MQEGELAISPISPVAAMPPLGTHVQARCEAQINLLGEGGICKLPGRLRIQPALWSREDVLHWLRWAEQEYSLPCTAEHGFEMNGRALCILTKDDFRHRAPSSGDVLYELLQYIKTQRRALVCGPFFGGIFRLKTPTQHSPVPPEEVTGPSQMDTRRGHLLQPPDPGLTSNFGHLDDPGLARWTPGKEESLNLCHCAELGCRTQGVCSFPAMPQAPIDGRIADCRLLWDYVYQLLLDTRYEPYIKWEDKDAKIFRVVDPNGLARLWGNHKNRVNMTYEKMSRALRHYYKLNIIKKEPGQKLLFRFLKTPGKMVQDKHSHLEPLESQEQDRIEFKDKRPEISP
Particulars: protein: recombinant; tags: N-terminal GST; dsDNA, one strand shown. The procedure, abridged:
as §1

Assay [16] concerns the target T11, ELF5 (Homo sapiens, UniProt Q9UKW6-2 1-255).
T11 sequence: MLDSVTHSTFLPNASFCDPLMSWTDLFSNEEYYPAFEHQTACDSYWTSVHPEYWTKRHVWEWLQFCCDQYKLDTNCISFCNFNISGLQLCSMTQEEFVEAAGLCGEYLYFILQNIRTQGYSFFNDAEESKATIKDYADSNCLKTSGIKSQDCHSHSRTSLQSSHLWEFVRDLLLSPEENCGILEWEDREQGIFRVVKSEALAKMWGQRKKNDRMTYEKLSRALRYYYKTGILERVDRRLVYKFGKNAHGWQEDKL
The conditions noted are these: protein: recombinant; tags: N-terminal GST; dsDNA, one strand shown. The method in brief: as §1

The target of assay [17] is T12, ETV3 (Homo sapiens, UniProt P41162-2 1-143).
T12 sequence: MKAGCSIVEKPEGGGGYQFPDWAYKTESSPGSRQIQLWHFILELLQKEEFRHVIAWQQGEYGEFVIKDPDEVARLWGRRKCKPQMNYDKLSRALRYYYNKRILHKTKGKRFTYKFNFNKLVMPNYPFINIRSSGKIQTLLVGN
The conditions noted are these: protein: recombinant; tags: N-terminal GST; dsDNA, one strand shown. The method in brief: as §1

In assay [18] the target is ETV6 (Homo sapiens, UniProt P41212 1-452). Particulars: protein: recombinant; tags: N-terminal GST; dsDNA, one strand shown. The procedure, abridged:
as §1

ETV6, sequence (P41212 whole entry): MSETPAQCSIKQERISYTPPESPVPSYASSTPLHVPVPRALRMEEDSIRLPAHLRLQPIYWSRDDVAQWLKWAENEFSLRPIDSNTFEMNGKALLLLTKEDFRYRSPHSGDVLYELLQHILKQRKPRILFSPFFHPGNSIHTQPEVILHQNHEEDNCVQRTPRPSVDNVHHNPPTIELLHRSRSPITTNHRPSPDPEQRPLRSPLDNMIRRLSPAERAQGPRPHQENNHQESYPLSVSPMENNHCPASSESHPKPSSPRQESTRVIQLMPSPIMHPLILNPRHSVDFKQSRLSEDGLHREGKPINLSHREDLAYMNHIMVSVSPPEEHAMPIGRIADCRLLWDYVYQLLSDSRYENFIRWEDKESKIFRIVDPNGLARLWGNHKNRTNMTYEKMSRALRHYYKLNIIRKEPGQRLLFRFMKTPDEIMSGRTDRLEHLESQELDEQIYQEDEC
ELF4, sequence (Q99607 whole entry): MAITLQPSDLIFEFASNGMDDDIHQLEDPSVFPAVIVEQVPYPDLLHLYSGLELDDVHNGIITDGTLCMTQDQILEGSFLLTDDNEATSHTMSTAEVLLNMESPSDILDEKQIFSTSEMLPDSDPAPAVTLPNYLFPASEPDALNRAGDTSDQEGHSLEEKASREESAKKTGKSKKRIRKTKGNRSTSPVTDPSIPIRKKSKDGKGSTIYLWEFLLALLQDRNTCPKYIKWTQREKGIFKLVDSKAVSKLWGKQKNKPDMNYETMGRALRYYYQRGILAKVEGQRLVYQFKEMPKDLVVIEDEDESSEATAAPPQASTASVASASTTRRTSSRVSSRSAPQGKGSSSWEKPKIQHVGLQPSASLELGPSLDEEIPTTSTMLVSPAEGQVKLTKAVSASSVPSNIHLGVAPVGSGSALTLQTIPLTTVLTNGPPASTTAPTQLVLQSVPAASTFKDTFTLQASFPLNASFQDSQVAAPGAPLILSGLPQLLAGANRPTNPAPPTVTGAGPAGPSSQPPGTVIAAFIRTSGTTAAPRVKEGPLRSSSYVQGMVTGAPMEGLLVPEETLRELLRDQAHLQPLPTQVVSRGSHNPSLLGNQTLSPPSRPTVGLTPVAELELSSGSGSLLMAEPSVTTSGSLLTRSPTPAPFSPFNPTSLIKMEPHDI
ETV5, sequence (P41161 whole entry): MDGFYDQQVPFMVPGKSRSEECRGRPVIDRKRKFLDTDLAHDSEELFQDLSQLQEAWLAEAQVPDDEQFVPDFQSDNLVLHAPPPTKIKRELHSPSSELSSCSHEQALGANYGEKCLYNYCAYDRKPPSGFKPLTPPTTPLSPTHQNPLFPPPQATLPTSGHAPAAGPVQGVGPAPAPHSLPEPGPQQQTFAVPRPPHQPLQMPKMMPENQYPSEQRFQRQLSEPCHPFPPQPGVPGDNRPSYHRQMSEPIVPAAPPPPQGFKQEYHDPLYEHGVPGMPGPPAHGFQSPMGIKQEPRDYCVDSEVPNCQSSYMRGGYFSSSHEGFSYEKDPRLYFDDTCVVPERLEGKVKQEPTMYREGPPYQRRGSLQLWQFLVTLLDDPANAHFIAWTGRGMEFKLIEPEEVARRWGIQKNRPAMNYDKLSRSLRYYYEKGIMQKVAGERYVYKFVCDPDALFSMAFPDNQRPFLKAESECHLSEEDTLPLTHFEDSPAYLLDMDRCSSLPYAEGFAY
CRX, sequence (O43186 whole entry): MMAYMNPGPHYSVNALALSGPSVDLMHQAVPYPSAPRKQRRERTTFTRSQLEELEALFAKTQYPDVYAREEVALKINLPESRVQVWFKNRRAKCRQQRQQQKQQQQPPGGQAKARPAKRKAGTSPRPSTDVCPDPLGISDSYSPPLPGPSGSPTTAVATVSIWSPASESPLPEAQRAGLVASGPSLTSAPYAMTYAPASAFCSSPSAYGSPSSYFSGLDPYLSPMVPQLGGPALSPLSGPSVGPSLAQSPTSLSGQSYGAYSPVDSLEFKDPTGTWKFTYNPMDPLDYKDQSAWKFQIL
ETV1, sequence (P50549 whole entry): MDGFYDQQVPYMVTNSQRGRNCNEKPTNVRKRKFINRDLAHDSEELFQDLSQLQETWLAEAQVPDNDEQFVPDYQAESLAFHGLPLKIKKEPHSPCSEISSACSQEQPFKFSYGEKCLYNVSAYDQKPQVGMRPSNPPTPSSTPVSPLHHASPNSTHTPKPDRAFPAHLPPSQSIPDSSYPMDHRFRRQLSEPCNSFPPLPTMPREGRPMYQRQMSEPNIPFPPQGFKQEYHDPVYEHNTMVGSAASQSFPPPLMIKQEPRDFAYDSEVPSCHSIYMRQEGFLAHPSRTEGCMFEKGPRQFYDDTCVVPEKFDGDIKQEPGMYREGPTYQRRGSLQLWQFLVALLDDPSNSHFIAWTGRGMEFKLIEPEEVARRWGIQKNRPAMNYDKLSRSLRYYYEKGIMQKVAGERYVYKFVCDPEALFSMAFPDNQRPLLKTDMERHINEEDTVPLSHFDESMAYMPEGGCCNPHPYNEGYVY
HSF1, sequence (Q00613 whole entry): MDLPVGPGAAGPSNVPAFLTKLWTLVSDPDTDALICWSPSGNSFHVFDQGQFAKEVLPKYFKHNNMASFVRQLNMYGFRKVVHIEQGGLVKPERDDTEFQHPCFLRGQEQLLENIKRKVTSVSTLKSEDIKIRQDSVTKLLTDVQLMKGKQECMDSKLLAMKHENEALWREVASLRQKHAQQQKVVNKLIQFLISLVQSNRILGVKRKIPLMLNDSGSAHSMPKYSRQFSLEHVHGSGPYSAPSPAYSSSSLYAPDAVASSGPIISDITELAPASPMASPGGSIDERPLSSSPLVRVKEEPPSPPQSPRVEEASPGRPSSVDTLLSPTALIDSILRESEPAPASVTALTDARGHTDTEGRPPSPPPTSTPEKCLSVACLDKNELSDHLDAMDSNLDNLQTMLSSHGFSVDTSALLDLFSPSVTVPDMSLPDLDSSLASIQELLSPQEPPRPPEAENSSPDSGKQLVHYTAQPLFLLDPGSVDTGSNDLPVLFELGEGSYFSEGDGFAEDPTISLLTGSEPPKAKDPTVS

With ATCTCG, the binding signal in assay [1] is 1.19 fold enrichment (6-mer frequency, TF over GST control); in [2], 1.35 fold enrichment (6-mer frequency, TF over GST control); in [3], 2.44 fold enrichment (6-mer frequency, TF over GST control); in [4] it was 1.19 fold enrichment (6-mer frequency, TF over GST control); in assay [5], 1.32 fold enrichment (6-mer frequency, TF over GST control); in [6] it was 1.42 fold enrichment (6-mer frequency, TF over GST control). Besides, the binding signal in assay [7] was 1.51 fold enrichment (6-mer frequency, TF over GST control); in assay [8] it was 1.55 fold enrichment (6-mer frequency, TF over GST control); in [9], 1.92 fold enrichment (6-mer frequency, TF over GST control); in [10], 1.46 fold enrichment (6-mer frequency, TF over GST control); in assay [11] it was 1.36 fold enrichment (6-mer frequency, TF over GST control); in [12], 1.38 fold enrichment (6-mer frequency, TF over GST control). Also, the binding signal in [13] was 1.42 fold enrichment (6-mer frequency, TF over GST control); in assay [14] it was 1.28 fold enrichment (6-mer frequency, TF over GST control); in [15], 1.38 fold enrichment (6-mer frequency, TF over GST control); in [16], 1.28 fold enrichment (6-mer frequency, TF over GST control); in assay [17], 1.29 fold enrichment (6-mer frequency, TF over GST control); in assay [18] it was 1.3 fold enrichment (6-mer frequency, TF over GST control).
